In PubChem BioAssay (EPA / NIEHS):
The source made the active and inactive calls. How the source made its calls: active means hit-call score of the fitted dose curve at least 0.9, where 1 is the maximum; inactive means score below 0.9.

Assays:
Conditions in all cases: mRNA level, 48 h; actives raise or lower the signal
[1] = read-out: Hypoxia-inducible factor 1-alpha (Homo sapiens) (UniProt Q16665); experiment: LTEA_HepaRG_HIF1A: Life Technologies and Expression Analysis (LTEA) Assay for Hypoxia-inducible factor 1 (HIF1A) Trancription factor using HepaRG (AID 2283503)
How it was run: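 HepaRG, 48 h exposure, 8-pt half-log series from 100 uM, 0.5% DMSO vehicle, duplicates. Readout: HIF1A transcript by qRT-PCR (Fluidigm array), housekeeping-normalised. Bidirectional curve fit vs DMSO baseline.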

[2] = read-out: 3-Hydroxy-3-Methylglutaryl-CoA Synthase 2 (HMGCS2), HMGCS2 (gene 3158); experiment: LTEA_HepaRG_HMGCS2: Life Technologies and Expression Analysis (LTEA) Assay for 3-Hydroxy-3-Methylglutaryl-CoA Synthase 2 (HMGCS2) using HepaRG (AID 2283504)
How it was run: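 HepaRG, plated 48 h then switched to serum-free induction media; cmpd 8-pt, max 100 uM, 1/2-log, 0.5% DMSO, n=2, 48 h. HMGCS2 mRNA by Fluidigm TaqMan qRT-PCR, ACTB/GAPDH/POLR2A norm; bidirectional fit vs DMSO.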

[3] = read-out: HGF (gene 3082); experiment: LTEA_HepaRG_HGF: Life Technologies and Expression Analysis (LTEA) Assay for Hepatocyte Growth Facto (HGF) using HepaRG (AID 2283505)
How it was run: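 Read-out is HGF transcript level by qRT-PCR, normalized to three housekeeping genes, fitted bidirectionally against 0.5% DMSO vehicle. Human HepaRG cells received test chemicals for 48 h at up to 100 uM.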

[4] = read-out: Insulin Like Growth Factor 1 (IGF1), IGF1 (gene 3479); experiment: LTEA_HepaRG_IGF1: Life Technologies and Expression Analysis (LTEA) Assay for Insulin Like Growth Factor 1 (IGF1) using HepaRG (AID 2283506)
How it was run: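 Using human HepaRG liver cells, IGF1 transcript induction or suppression is measured 48 h after dosing across eight concentrations capped at 100 uM. Values derive from bidirectional concentration-response fitting with DMSO as baseline.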

[5] = read-out: Intercellular Adhesion Molecule 1 (ICAM1), ICAM1 (gene 3383); experiment: LTEA_HepaRG_ICAM1: Life Technologies and Expression Analysis (LTEA) Assay for Intercellular Adhesion Molecule 1 (ICAM1) using HepaRG (AID 2283507)
How it was run: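 Readout is qRT-PCR mRNA level, normalized to three housekeeping genes and fitted bidirectionally against 0.5% DMSO vehicle. Human HepaRG cultures received compound for 48 h, top concentration 100 uM with half-log dilutions.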

[6] = read-out: Insulin-like growth factor-binding protein 1 (IGFBP1), IGFBP1 (gene 3484); experiment: LTEA_HepaRG_IGFBP1: Life Technologies and Expression Analysis (LTEA) Assay for Insulin-like growth factor-binding protein 1 (IGFBP1) using HepaRG (AID 2283508)
How it was run: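 Thawed HepaRG cells are plated for 48 h, switched to serum-free induction medium, then dosed in duplicate for another 48 h (100 uM top, half-log steps). Lysates in RLT go to qRT-PCR, and gain or loss of signal is fitted relative to vehicle.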

[7] = read-out: Interleukin 6 (IL6), IL6 (gene 3569); experiment: LTEA_HepaRG_IL6: Life Technologies and Expression Analysis (LTEA) Assay for Interleukin 6 (IL6) using HepaRG (AID 2283509)
How it was run: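 Differentiated human HepaRG cells, plated 48 h then switched to serum-free induction medium, were exposed in duplicate for 48 h to eight half-log concentrations up to 100 uM in 0.5% DMSO. IL6 mRNA measured by qRT-PCR, normalized to ACTB/GAPDH/POLR2A.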

[8] = read-out: Interleukin 6 Receptor (IL6R), IL6R (gene 3570); experiment: LTEA_HepaRG_IL6R: Life Technologies and Expression Analysis (LTEA) Assay for Interleukin 6 Receptor (IL6R) using HepaRG (AID 2283510)
How it was run: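 Concentration-response in human liver HepaRG cells: eight concentrations from 100 uM downward by half-logs, 48 h exposure, 0.5% DMSO vehicle. IL6R mRNA change measured by qRT-PCR and fitted in both directions relative to vehicle.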

[9] = read-out: Potassium channel subfamily K member 1 (KCNK1), KCNK1 (gene 3775); experiment: LTEA_HepaRG_KCNK1: Life Technologies and Expression Analysis (LTEA) Assay for Potassium channel subfamily K member 1 (KCNK1) using HepaRG (AID 2283511)
How it was run: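 Differentiated human HepaRG cells in serum-free induction medium were exposed in duplicate for 48 h to 8 half-log concentrations up to 100 uM in 0.5% DMSO. KCNK1 mRNA was measured by TaqMan qRT-PCR, normalized to ACTB, GAPDH and POLR2A, and fitted bidirectionally versus DMSO.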

[10] = read-out: Keratin 19 (KRT19), KRT19 (gene 3880); experiment: LTEA_HepaRG_KRT19: Life Technologies and Expression Analysis (LTEA) Assay for Keratin 19 (KRT19) using HepaRG (AID 2283512)
How it was run: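 KRT19 transcript levels, measured by Fluidigm qRT-PCR against three housekeeping genes, are fitted for gain or loss of signal relative to DMSO. Human HepaRG cells receive test chemicals (top 100 uM, half-log steps, 0.5% DMSO) for 48 hours.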

[11] = read-out: JUN Transcription Factor, JUN (gene 3725); experiment: LTEA_HepaRG_JUN: Life Technologies and Expression Analysis (LTEA) Assay for JUN Transcription Factor using HepaRG (AID 2283513)
How it was run: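 Human HepaRG liver cells receive test chemicals in 0.5% DMSO for 48 h across an eight-point range topping at 100 uM. Expression changes in JUN are scored in both directions against the DMSO vehicle.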

[12] = read-out: Lipase C (LIPC), LIPC (gene 3990); experiment: LTEA_HepaRG_LIPC: Life Technologies and Expression Analysis (LTEA) Assay for Lipase C (LIPC) using HepaRG (AID 2283514)
How it was run: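 Differentiated human HepaRG cells in serum-free induction medium were exposed in duplicate for 48 h to eight concentrations (top 100 uM, half-log steps, 0.5% DMSO). LIPC mRNA was quantified by TaqMan qRT-PCR, normalized to ACTB, GAPDH and POLR2A, with bidirectional fitting versus DMSO.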

[13] = read-out: Lipoprotein lipase (LPL), LPL (gene 4023); experiment: LTEA_HepaRG_LPL: Life Technologies and Expression Analysis (LTEA) Assay for Lipoprotein lipase (LPL) using HepaRG (AID 2283515)
How it was run: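 Differentiated human HepaRG cells in serum-free induction medium were exposed in duplicate for 48 h to eight half-log concentrations (top 100 uM) in 0.5% DMSO. LPL mRNA was quantified by TaqMan qRT-PCR, normalized to ACTB, GAPDH and POLR2A.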

[14] = read-out: MicroRNA 122 (MIR122), gene 406906; experiment: LTEA_HepaRG_MIR122: Life Technologies and Expression Analysis (LTEA) Assay for MicroRNA 122 (MIR122) using HepaRG (AID 2283516); further: the transcript read is the microRNA miR-122
How it was run: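 HepaRG, 48 h exposure, 8-pt half-log from 100 uM, 0.5% DMSO; TaqMan qRT-PCR; bidirectional fit vs DMSO.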

[15] = read-out: MYC, MYC (gene 4609); experiment: LTEA_HepaRG_MYC: Life Technologies and Expression Analysis (LTEA) Assay for MYC using HepaRG (AID 2283518)
How it was run: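 HepaRG, ~100,000 cells/well, collagen I; 48 h plating; serum-free induction medium; 48 h dosing, duplicate, 100 uM top, half-log, 0.5% DMSO; total RNA → qRT-PCR MYC; gain/loss fit vs DMSO.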

[16] = read-out: matrix metalloproteinase-3 (MMP3), MMP3 (gene 4314); experiment: LTEA_HepaRG_MMP3: Life Technologies and Expression Analysis (LTEA) Assay for matrix metalloproteinase-3 (MMP3) using HepaRG (AID 2283519)
How it was run: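 Differentiated human HepaRG cells, plated 48 h on collagen I, were exposed in duplicate for 48 h in serum-free induction medium to eight half-log concentrations up to 100 uM in 0.5% DMSO. MMP3 mRNA was quantified by TaqMan qRT-PCR, normalised to ACTB, GAPDH and POLR2A.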

[17] = read-out: Paternally Expressed 10 (PEG10), PEG10 (gene 23089); experiment: LTEA_HepaRG_PEG10: Life Technologies and Expression Analysis (LTEA) Assay for Paternally Expressed 10 (PEG10) using HepaRG (AID 2283520);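 on AC50: PEG10 transcript by qRT-PCR normalised to ACTB GAPDH and POLR2A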
How it was run: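 Chemicals tested on HepaRG cells for 48 h, highest concentration 100 uM. PEG10 expression assessed by qRT-PCR relative to DMSO control.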

[18] = read-out: Nuclear factor NF-kappa-B p105 subunit (Homo sapiens) (UniProt P19838); experiment: LTEA_HepaRG_NFKB1: Life Technologies and Expression Analysis (LTEA) Assay for Nuclear Factor Kappa B Subunit 1 (NFKB1) using HepaRG (AID 2283521);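 further: TaqMan qRT-PCR transcript normalised to ACTB GAPDH and POLR2A housekeeping genes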
How it was run: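 Differentiated human HepaRG cells were exposed for 48 h in serum-free induction medium to eight concentrations (top 100 uM, half-log steps, 0.5% DMSO), in duplicate. NFKB1 mRNA was measured by TaqMan qRT-PCR, normalized to ACTB/GAPDH/POLR2A, and fitted bidirectionally against DMSO.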

[19] = read-out: Protein phosphatase 2A (PPP2R4), PTPA (gene 5524); experiment: LTEA_HepaRG_PPP2R4: Life Technologies and Expression Analysis (LTEA) Assay for Protein phosphatase 2A (PPP2R4) using HepaRG (AID 2283522)
How it was run: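 Gene-expression endpoint in HepaRG hepatic cells: 48 h treatment across eight half-log concentrations up to 100 uM in 0.5% DMSO. PPP2R4 mRNA by qRT-PCR, normalized to three endogenous control genes.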

[20] = read-out: matrix metalloproteinase-10 (MMP10), MMP10 (gene 4319); experiment: LTEA_HepaRG_MMP10: Life Technologies and Expression Analysis (LTEA) Assay for matrix metalloproteinase-10 (MMP10) using HepaRG (AID 2283517)
How it was run: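 HepaRG, collagen I, ~100,000 cells/well; serum-free induction medium; 48 h exposure, duplicate, 8-pt half-log to 100 uM, 0.5% DMSO. Readout: TaqMan qRT-PCR, normalized to ACTB/GAPDH/POLR2A; bidirectional fit vs DMSO.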

Measured: AC50

Chain of Hypoxia-inducible factor 1-alpha (Homo sapiens) (Q16665 whole entry, looked up): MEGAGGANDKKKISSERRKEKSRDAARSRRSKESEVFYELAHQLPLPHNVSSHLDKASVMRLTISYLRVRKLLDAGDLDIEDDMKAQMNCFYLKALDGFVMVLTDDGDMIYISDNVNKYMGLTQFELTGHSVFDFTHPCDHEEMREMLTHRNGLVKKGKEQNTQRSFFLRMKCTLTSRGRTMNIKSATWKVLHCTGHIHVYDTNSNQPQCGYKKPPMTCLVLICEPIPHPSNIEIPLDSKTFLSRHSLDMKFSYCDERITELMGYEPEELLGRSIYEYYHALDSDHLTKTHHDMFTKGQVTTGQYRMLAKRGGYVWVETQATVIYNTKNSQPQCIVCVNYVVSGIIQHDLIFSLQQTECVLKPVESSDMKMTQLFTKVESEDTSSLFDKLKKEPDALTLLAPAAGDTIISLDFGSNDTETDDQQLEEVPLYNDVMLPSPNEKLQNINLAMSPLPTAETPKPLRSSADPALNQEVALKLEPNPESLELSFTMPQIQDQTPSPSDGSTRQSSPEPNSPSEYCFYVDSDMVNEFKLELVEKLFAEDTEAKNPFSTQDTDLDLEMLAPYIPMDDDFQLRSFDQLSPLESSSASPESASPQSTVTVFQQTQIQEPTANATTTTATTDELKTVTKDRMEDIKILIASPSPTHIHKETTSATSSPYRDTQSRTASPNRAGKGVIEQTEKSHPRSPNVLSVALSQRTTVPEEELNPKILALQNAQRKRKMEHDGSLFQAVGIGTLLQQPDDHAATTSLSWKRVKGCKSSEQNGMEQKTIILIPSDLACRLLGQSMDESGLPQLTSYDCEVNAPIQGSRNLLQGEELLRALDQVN
Chain of Nuclear factor NF-kappa-B p105 subunit (Homo sapiens) (P19838 whole entry, looked up): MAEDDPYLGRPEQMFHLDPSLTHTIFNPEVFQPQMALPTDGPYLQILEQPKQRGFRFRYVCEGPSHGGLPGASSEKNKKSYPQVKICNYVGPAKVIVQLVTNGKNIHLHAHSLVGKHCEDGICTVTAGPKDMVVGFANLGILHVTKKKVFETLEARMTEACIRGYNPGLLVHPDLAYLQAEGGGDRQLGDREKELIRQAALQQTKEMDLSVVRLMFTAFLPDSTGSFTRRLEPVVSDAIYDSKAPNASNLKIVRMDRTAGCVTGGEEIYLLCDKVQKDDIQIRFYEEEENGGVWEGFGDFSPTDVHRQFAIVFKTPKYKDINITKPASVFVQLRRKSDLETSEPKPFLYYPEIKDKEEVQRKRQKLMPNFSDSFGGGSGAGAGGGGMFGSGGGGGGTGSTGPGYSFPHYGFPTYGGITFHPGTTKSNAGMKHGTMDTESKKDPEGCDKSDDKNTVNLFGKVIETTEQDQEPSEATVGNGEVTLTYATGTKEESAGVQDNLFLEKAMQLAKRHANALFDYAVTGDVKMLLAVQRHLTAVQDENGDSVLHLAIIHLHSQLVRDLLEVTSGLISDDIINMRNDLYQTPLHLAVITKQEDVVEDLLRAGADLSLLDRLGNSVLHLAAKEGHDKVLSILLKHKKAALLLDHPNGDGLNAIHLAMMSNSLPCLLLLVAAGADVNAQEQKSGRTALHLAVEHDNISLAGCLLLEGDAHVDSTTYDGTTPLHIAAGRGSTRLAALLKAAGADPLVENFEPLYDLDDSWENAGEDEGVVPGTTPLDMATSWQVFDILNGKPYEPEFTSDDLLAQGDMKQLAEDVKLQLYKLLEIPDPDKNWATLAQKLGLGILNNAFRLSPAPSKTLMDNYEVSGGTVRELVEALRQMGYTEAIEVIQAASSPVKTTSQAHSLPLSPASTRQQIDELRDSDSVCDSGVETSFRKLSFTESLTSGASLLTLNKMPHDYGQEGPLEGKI

CNc1cnn(-c2cccc(C(F)(F)F)c2)c(=O)c1Cl
inactive: [1] | [3] | [5] | [8] | [9] | [11] | [12] | [13] | [14] | [16] | [18] | [19]
active: [2] 9.92 µM | [4] 36.9 µM | [6] 17.4 µM | [7] 50 µM | [10] 14.5 µM | [15] 19.6 µM | [17] 32 µM

CCCSP(=O)(OCC)SCCC
active: [4] 27.7 µM
inactive: [1] | [2] | [3] | [5] | [6] | [7] | [8] | [9] | [10] | [11] | [12] | [13] | [14] | [20] | [15] | [16] | [19]

CCCCN(CC)c1c([N+](=O)[O-])cc(C(F)(F)F)cc1[N+](=O)[O-]
inactive: [1] | [2] | [3] | [4] | [5] | [6] | [7] | [8] | [9] | [10] | [11] | [12] | [13] | [14] | [20] | [15] | [16] | [18] | [19]

CCCCOC(=O)c1ccccc1C(=O)O
inactive: [1] | [2] | [3] | [4] | [5] | [6] | [7] | [8] | [9] | [10] | [11] | [12] | [13] | [14] | [15] | [16] | [17] | [18] | [19]
